PubChem BioAssay AID651548 (Broad Institute, 2012)
Screen size: about 57,000 compounds; about 200 (0.35%) were called active.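 How the source made its calls: active means mean inhibition of replicates at least 50% and every single replicate also reaching 50%; inconclusive means mean inhibition at least 50% but some replicate falls below 50%; inactive means mean inhibition under 50%.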 The entries come from a sample that favours actives as a whole.

Biological target: Histone-lysine N-methyltransferase EZH2 (Homo sapiens) (UniProt Q15910)
Test: EZH2/PRC2 methyltransferase inhibitors, primary screen, biochemical, DELFIA time-resolved fluorescence, single point (AID 651548);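 further: dimethyl H3K27 on biotinylated H3 21-44 peptide detected by antibody; plate controls were median neutral control wells for no effect and median positive control wells for full effect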
Details: PRC2 H3K27 methylation, DELFIA TRF, 1 h; at 12.5 µM; stronger effect = higher value

Histone-lysine N-methyltransferase EZH2 (Homo sapiens), sequence (Q15910 whole entry, looked up): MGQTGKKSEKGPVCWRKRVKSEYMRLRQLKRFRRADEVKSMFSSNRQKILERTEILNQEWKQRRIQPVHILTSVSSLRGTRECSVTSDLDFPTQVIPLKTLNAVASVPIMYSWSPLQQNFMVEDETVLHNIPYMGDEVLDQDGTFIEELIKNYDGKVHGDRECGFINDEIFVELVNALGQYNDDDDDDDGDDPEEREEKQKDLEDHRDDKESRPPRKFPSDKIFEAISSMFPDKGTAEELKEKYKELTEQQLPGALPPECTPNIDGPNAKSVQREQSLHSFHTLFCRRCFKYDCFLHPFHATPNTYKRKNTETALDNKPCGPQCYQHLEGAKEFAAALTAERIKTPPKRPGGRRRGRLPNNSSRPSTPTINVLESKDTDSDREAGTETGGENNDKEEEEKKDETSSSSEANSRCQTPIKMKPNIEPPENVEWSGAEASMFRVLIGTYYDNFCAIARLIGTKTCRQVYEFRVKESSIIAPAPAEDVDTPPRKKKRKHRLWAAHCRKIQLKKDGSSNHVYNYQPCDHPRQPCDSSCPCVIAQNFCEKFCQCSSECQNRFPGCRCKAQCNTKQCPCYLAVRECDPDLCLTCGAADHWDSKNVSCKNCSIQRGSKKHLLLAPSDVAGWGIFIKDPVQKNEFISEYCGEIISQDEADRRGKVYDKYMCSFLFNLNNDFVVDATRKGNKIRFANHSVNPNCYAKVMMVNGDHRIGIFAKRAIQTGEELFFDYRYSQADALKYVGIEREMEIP

Row | Structure (SMILES) | inhibition
1 | c1ccc2c(c1)[I+]c1ccccc1-2 | -3.64% (inactive)
2 | CCCCCCCCCCCCCC(=O)O[C@@H]1[C@@H](C)[C@@]2(O)[C@@H](C=C(CO)C[C@]3(O)C(=O)C(C)=C[C@@H]23)[C@@H]2C(C)(C)[C@]12OC(C)=O | -10.7% (inactive)
3 | C[C@@H]1O[C@@H](O[C@@H]2C=C3CC[C@@H]4C(C[C@@H](O)[C@]5(C)[C@@H](c6ccc(=O)oc6)CC[C@]45O)[C@@]3(C)CC2)[C@H](O)[C@H](O)[C@H]1O[C@@H]1O[C@H](CO)[C@@H](O)[C@H](O)[C@H]1O (stereo not given in full) | 75.9% (active)
4 | CC(C)(Cc1c[nH]c2ccc(Cl)cc12)NCCOc1ccccc1OCC1CC1 | 3.93% (inactive)
5 | c1ccc(CCCCN2CCC(c3ccccc3)CC2)cc1 | 11.8% (inactive)
